High-throughput results as filed in PubChem.
SKN-1 inh: C. elegans SKN-1 inhibition. C. elegans VP596 Pgst-4::GFP/RFP ratio, acrylamide-induced, 24 h. inhibition, % at 21.8 µM. hit rate 0.49% among 360,000;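 active = interference check ratio from 0.5 to 1.5 plus GFP to RFP signal ratio inhibition reaching or exceeding a fixed threshold, cut at about 30% in these data, passing the limit was not always enough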
Vif inh: blocks HIV Vif function; HEK293T cells, Vif self-association by quenched fluorescence, imaging, 24 h; inhibition, % at 7.49 µM; hit rate 0.35% among 340,000; in the data active = inhibition above about 50%, passing the limit was not always enough; inconclusive = no clear call, values can overlap the other calls; inactive = below about 31%
SMARCA2 act: activators of SMARCA2 function; AID 652017; hit rate 1% among 370,000; MG213 cells, MMTV-luciferase reporter, dexamethasone, overnight; activation, % at 9.1 µM; in the data active = activation above about 7.8%;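 note: 0% = vehicle wells and 100% = reference activator wells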
NadD inh: inhibitors of Staphylococcus aureus NadD; purified NadD enzyme, colorimetric absorbance read-out; inhibition, % at 20 µM; hit rate 0.78% among 360,000; in the data active = inhibition above about 26%
GRIN3A LBD mod: modulates the human NR3A ligand-binding domain; NR3A LBD differential scanning fluorimetry, Tm shift; 0% = protein alone, 100% = glycine-bound protein; Tm shift relative to glycine control, % at 25 µM; hit rate 2.5% among 340,000; AID 1259313;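 active = melting temperature shift of at least 10% of the positive control shift, at one fixed dose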
esBAF inh: inhibitors of esBAF chromatin remodeling in mouse ES cells; Bmi1-luciferase knock-in reporter, 24 h; 100% = twice the neutral-well signal; hit rate 2% among 350,000; reporter increase, % at 12.5 µM; in the data active = activation above about 40%; inconclusive = no clear call, values can overlap the other calls;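 note: 0% = median of the plate's neutral control wells and 100% = double that signal; a rise in the Bmi1 reporter signal indicates esBAF inhibition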
SMARCA2 conf: SMARCA2 activation, confirmation screen | MG213 cells, MMTV-luciferase with dexamethasone, luminescence, overnight; MG213 cells expressing E1A, Rb sequestered; DMSO wells 0%, reference activator 100% | shares compounds with SMARCA2 act | hit rate 30% among 3,500 | activation, % at 9.1 µM;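 active = activation above its plate's cutoff, the mean activation of tested wells plus 3 SD, cut at about 7.9% in these data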
VP16 Luc act: GAL4-VP16 reporter activation counter-screen; shares compounds with SMARCA2 act; HEK293 GAL4-VP16 pG5luc reporter, luciferase luminescence; scaled: DMSO wells 0%, SAHA wells 100%; activation, % at 9.1 µM; hit rate 41% among 3,500; AID 686939;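 active = activation above the solvent-only control well mean plus 3 SD, averaged across control plates, cut at about 5.2% in these data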
* marks the source's active call; other numbers are inactive results; ? = inconclusive; · = no result shown. Compounds with a hit are over-represented: about 5.2% of the library has one in this group of screens.

SMILES	SKN-1 inh	Vif inh	SMARCA2 act	NadD inh	GRIN3A LBD mod	esBAF inh	SMARCA2 conf	VP16 Luc act
O=C(Cc1cccs1)Nc1ccc(NC(=O)c2ccco2)cc1	-8	-3	12*	-1	0	14	6	7.9*
COc1ccc(C(=O)CN2Cc3ccccc3C2=N)cc1	-2	-2	12*	4	0	·	8.3*	6.1*
Cc1ccc(Cc2c(-c3ccc(Br)cc3)nc3cc(C)ccn23)cc1	10	18	8.2*	8	·	?	5	4
C[C@@H]1O[C@@H](OC[C@H]2O[C@@H](Oc3c(-c4ccc(O)c(O)c4)oc4cc(O)cc(O)c4c3=O)[C@H](O)[C@@H](O)[C@@H]2O)[C@H](O)[C@H](O)[C@H]1O	3	-2	8.2*	-1	5	3	0	2
O=C(Nc1ccccc1Cl)c1ccccc1	16	-8	8.8*	-11	-2	·	2	5.6*
CN1CCc2c(C#N)c(N3CCOCC3)nc(NCC3CCCO3)c2C1 (centres undefined)	14	11	12*	2	0	·	-3	0
O=C(C[C@@H]1C=C[C@@H](NC(=O)Nc2ccc3c(c2)OCO3)[C@@H](CO)O1)NCc1ccc(Cl)cc1	·	·	·	·	·	-3	·	·
COc1ccc(NC(=O)N(C)C[C@@H]2OCCCC[C@@H](C)Oc3ccc(NS(C)(=O)=O)cc3C(=O)N([C@H](C)CO)C[C@H]2C)cc1	·	·	·	·	·	6	·	·
Cc1ccc(S(=O)(=O)Nc2ccc3c(c2)C(=O)N([C@H](C)CO)C[C@@H](C)[C@@H](CN(C)C)O3)cc1	·	·	·	·	·	-3	·	·
CCCNC(=O)C[C@@H]1CC[C@H]2[C@H](COc3ccc(NC(=O)c4cc(F)cc(F)c4)cc3C(=O)N2C)O1	·	·	·	·	·	4	·	·
NC(=O)c1cccnc1Nc1cccc([N+](=O)[O-])c1	5	5	13*	-7	0	·	7.8*	8.6*
COc1ccc(N2CCN(c3cncc(C)n3)CC2)cc1	8	-3	8.2*	3	·	27	-1	2
O=C(Nc1cc2nn(-c3ccccc3)nc2cc1Cl)c1ccco1	45*	3	8.8*	19	-4	?	21*	11*
COc1ccc(S(=O)(=O)N(C)C[C@H]2Oc3ccc(NC(=O)CCN4CCOCC4)cc3CC(=O)N([C@H](C)CO)C[C@@H]2C)cc1	·	·	·	·	·	6	·	·
C[C@@H]1CN([C@H](C)CO)S(=O)(=O)c2ccc(C#CCN(C)C)cc2O[C@H]1CN(C)C(=O)C1CCC1	·	·	·	·	·	1	·	·
COCCNC(=O)C[C@@H]1CC[C@H]2[C@@H](COc3ccc(NC(=O)C4CCCC4)cc3C(=O)N2C)O1	·	·	·	·	·	-3	·	·
Cc1occc1C(=O)NNC(=O)c1ccccc1C(=O)O	-10	14	12*	-2	0	·	5	5
O=C(NC1CCCCC1)c1cccc2c1C(=O)c1ccc(N3CCCC3)cc1S2(=O)=O	-13	-1	0	10	0	14	·	·
C=C[C@@]1(C)CC(=O)[C@]2(O)[C@@]3(C)[C@@H](O)CCC(C)(C)[C@@H]3[C@H](O)[C@H](OC(C)=O)[C@@]2(C)O1	-8	75*	21*	-4	3	-9	21*	25*
Cc1ccc(-c2ccc3c(c2)O[C@H](CN(C)C(=O)CN(C)C)[C@H](C)CN([C@@H](C)CO)S3(=O)=O)cc1	·	·	·	·	·	5	·	·
CN1C(=O)SC(Nc2ccccc2)C1=O (centres undefined)	-18	26	-1	-4	2	3	·	·
CCCN(CCC)C(=O)C1CCCN(S(=O)(=O)c2ccc3c(c2)oc(=O)n3C)C1 (centres undefined)	10	27	10*	-3	1	-3	2	0
CCNC(=O)COc1ccc(CC)cc1	10	2	8.1*	0	2	·	8.0*	2
Brc1ccc(Cn2c(-c3cncs3)nc3ccccc32)cc1	-7	-2	8.8*	6	0	33	7	2
COc1ccc(-c2cc(NC=O)c3ncc(-c4cccc(C(=O)NCCN(C)C)c4)n3c2)cc1	6	1	8.0*	-3	·	9	11*	0
SMILES	SKN-1 inh	Vif inh	SMARCA2 act	NadD inh	GRIN3A LBD mod	esBAF inh	SMARCA2 conf	VP16 Luc act
Cc1cc(C)c2[nH]c(=O)c(CN(Cc3cccnc3)C(=S)NCCCN(C)C)cc2c1	3	-7	11*	-11	1	·	-4	2
CCN(CC)S(=O)(=O)c1ccc(Cl)c(NC(=O)COc2ccc3c(C)cc(=O)oc3c2)c1	5	6	-3	0	2	·	·	·
C[C@H]1CN([C@@H](C)CO)C(=O)c2cc(-c3ccncc3)cnc2O[C@@H]1CN(C)C(=O)C1CC1	·	·	·	·	·	1	·	·
O=C(CNCCO)N1CCc2ccccc21	-9	8	1	-1	0	-3	·	·
COc1ccc(C(=O)Nc2nnc(SCC(=O)NC3CC3)s2)cc1	-1	·	8.2*	-2	1	-43	7	13*
Cc1cc(F)ccc1-c1cc(C(=O)NCC2CCCCC2)[nH]n1	-2	-3	8.6*	3	·	8	-1	0
c1ccc(-c2ncc3c(ccc4ccccc43)n2)cc1	-6	0	9.1*	-3	-2	·	2	5.1*
CCN(CC)CCn1c(=N)n(CC(O)COc2cccc(C)c2)c2ccccc21 (centres undefined)	7	0	8.3*	-11	-2	·	6	1
C[C@H](CO)N1C[C@H](C)[C@H](CN(C)C(=O)Nc2ccc(F)cc2)Oc2c(NC(=O)c3ccncc3)cccc2C1=O	·	·	·	·	·	1	·	·
O=C(CSc1nnc(C2CC2)n1C1CC1)c1ccc(F)c(F)c1	-2	15	3	5	0	26	·	·
CCCNC(=O)C[C@H]1CC[C@@H]2[C@@H](COc3ccc(NC(=O)NCC)cc3C(=O)N2C)O1	·	·	·	·	·	0	·	·
COc1cc(/C=C2\COC/C(=C\c3ccc(O)c(OC)c3)C2=O)ccc1O	-2	19	13*	1	26*	·	4	-1
O=c1c2ccccc2nc(-c2ccco2)n1-c1nc2ccccc2s1	5	15	0	0	0	·	·	·
O=S(=O)(c1ccccc1)N1CCN(c2nc3ccccc3s2)CC1	10	-7	-4	4	7	1	·	·
COc1cccc(C(=O)Nc2ccc3c(c2)OC[C@@H](C)N(C(=O)C2CCCCC2)C[C@@H](C)[C@H](OC)CN(C)C3=O)c1	·	·	·	·	·	9	·	·
O=C(CCc1ccccc1)NCC(=O)N/N=C/c1ccc2c(c1)OCO2	-1	-5	3	-5	-2	·	·	·
